# Experimental data published in the supplement of paper PMC8728848.
# The sample as a whole holds a higher share of the strongest signals than the screen did.
# B1: MpL2 (Macrolepiota procera) (protein)
# chain: MSTQVSSGQTYKITNVKAGTVIDLSGEDNKSIIGYPYHSGKNQQWTFNWTGKAWTLRSASSGSYLGIEGTPADGTRLVAVNDPFEWHIWRDEANENAFRIFVPFTNYNLRLSGYGDTTPGTPVQLWWTWEGLHQTWTIDRP
# Columns and labels:
# Experiment in all cases: glycan array binding signal (z-score within array); higher = stronger binding
# Conditions in all cases: glycan notation: IUPAC condensed, linker removed; mutation: D109R
# [1] = target: Fuc(a1-2)Gal(b1-3)GlcNAc(b1-3)Gal(b1-4)Glc
# Outline: (§1)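 Glycan array data came from 3228 arrays in the Consortium for Functional Glycomics database, and only arrays with an available protein sequence were kept. Glycan names were put into IUPAC-condensed notation, and columns mapping to the same glycan were averaged. The binding signal is a within-array Z-score, averaged across arrays of one protein sequence run at different concentrations or buffers and across linkers. A negative Z-score can be read as non-binding.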
# [2] = target: Fuc(a1-2)Gal(b1-3)[Fuc(a1-4)]GlcNAc(b1-3)[Gal(b1-4)GlcNAc(b1-6)]Gal(b1-4)Glc
# Outline: as §1
# [3] = target: Fuc(a1-2)Gal6S(b1-3)GlcNAc6S
# Outline: as §1
# [4] = target: Fuc(a1-2)Gal6S(b1-4)Glc6S
# Outline: as §1
# [5] = target: Fuc(a1-2)[Gal(a1-3)]Gal(b1-3)GlcNAc(b1-3)GalNAc
# Outline: as §1
# [6] = target: Fuc(a1-2)[Gal(a1-3)]Gal(b1-4)GlcNAc(b1-3)GalNAc
# Outline: as §1
# [7] = target: Fuc(a1-2)[GalNAc(b1-3)]Gal
# Outline: as §1
# [8] = target: Fuc(a1-3)[Gal3S(b1-4)]GlcNAc6S
# Outline: as §1
# Gal(a1-3)Gal(b1-4)GlcNAc = target: Gal(a1-3)Gal(b1-4)GlcNAc
# Outline: as §1
# Gal(a1-4)Gal(b1-4)GlcNAc = target: Gal(a1-4)Gal(b1-4)GlcNAc
# Outline: as §1
# Gal(b1-3)Gal(b1-4)GlcNAc = target: Gal(b1-3)Gal(b1-4)GlcNAc
# Outline: as §1
# Gal(b1-3)GalNAc = target: Gal(b1-3)GalNAc
# Outline: as §1
# [9] = target: Gal(b1-3)GalNAc(a1-3)[Fuc(a1-2)]Gal(b1-4)GlcNAc
# Outline: as §1
# [10] = target: Gal(b1-3)GlcNAc(a1-6)Gal(b1-4)GlcNAc
# Outline: as §1
# [11] = target: Gal(b1-3)GlcNAc(b1-2)[Gal(b1-3)GlcNAc(b1-6)]Man(a1-6)[Gal(b1-3)GlcNAc(b1-2)Man(a1-3)]Man(b1-4)GlcNAc(b1-4)GlcNAc
# Outline: as §1
# [12] = target: Gal(b1-3)GlcNAc(b1-3)Gal(b1-4)GlcNAc(b1-6)[Gal(b1-3)GlcNAc(b1-3)]Gal(b1-4)Glc
# Outline: as §1
# [13] = target: Gal(b1-3)[Fuc(a1-4)]GlcNAc
# Outline: as §1
# Gal(b1-4)Glc = target: Gal(b1-4)Glc
# Outline: as §1
# [14] = target: Gal(b1-4)GlcNAc(a1-6)Gal(b1-4)GlcNAc
# Outline: as §1
# [15] = target: Gal(b1-4)GlcNAc(b1-2)Man(a1-3)[GlcNAc(b1-2)Man(a1-6)]Man(b1-4)GlcNAc(b1-4)GlcNAc
# Outline: as §1
# [16] = target: Gal(b1-4)GlcNAc(b1-3)Gal(b1-4)GlcNAc(b1-2)[Gal(b1-4)GlcNAc(b1-3)Gal(b1-4)GlcNAc(b1-6)]Man(a1-6)[Gal(b1-4)GlcNAc(b1-3)Gal(b1-4)GlcNAc(b1-2)Man(a1-3)]Man(b1-4)GlcNAc(b1-4)[Fuc(a1-6)]GlcNAc
# Outline: as §1
# [17] = target: Gal(b1-4)GlcNAc(b1-3)Gal(b1-4)GlcNAc(b1-3)Gal(b1-4)GlcNAc(b1-2)[Gal(b1-4)GlcNAc(b1-3)Gal(b1-4)GlcNAc(b1-3)Gal(b1-4)GlcNAc(b1-6)]Man(a1-6)[Gal(b1-4)GlcNAc(b1-3)Gal(b1-4)GlcNAc(b1-3)Gal(b1-4)GlcNAc(b1-2)Man(a1-3)]Man(b1-4)GlcNAc(b1-4)[Fuc(a1-6)]GlcNAc
# Outline: as §1
# [18] = target: Gal(b1-4)GlcNAc(b1-3)Gal(b1-4)GlcNAc(b1-3)Gal(b1-4)GlcNAc(b1-3)Gal(b1-4)GlcNAc(b1-2)Man(a1-3)[Gal(b1-4)GlcNAc(b1-3)Gal(b1-4)GlcNAc(b1-3)Gal(b1-4)GlcNAc(b1-3)Gal(b1-4)GlcNAc(b1-2)Man(a1-6)]Man(b1-4)GlcNAc(b1-4)GlcNAc
# Outline: as §1
# [19] = target: Gal(b1-4)GlcNAc(b1-3)Gal(b1-4)GlcNAc(b1-3)Gal(b1-4)GlcNAc(b1-3)Gal(b1-4)GlcNAc(b1-2)[Gal(b1-4)GlcNAc(b1-3)Gal(b1-4)GlcNAc(b1-3)Gal(b1-4)GlcNAc(b1-3)Gal(b1-4)GlcNAc(b1-6)]Man(a1-6)[Gal(b1-4)GlcNAc(b1-3)Gal(b1-4)GlcNAc(b1-3)Gal(b1-4)GlcNAc(b1-3)Gal(b1-4)GlcNAc(b1-2)Man(a1-3)]Man(b1-4)GlcNAc(b1-4)[Fuc(a1-6)]GlcNAc
# Outline: as §1
# [20] = target: Gal(b1-4)GlcNAc(b1-3)Gal(b1-4)GlcNAc(b1-3)Gal(b1-4)GlcNAc(b1-3)Gal(b1-4)GlcNAc(b1-3)Gal(b1-4)GlcNAc(b1-2)Man(a1-3)[Gal(b1-4)GlcNAc(b1-3)Gal(b1-4)GlcNAc(b1-3)Gal(b1-4)GlcNAc(b1-3)Gal(b1-4)GlcNAc(b1-3)Gal(b1-4)GlcNAc(b1-2)Man(a1-6)]Man(b1-4)GlcNAc(b1-4)GlcNAc
# Outline: as §1
# [21] = target: Gal(b1-4)GlcNAc(b1-3)Gal(b1-4)GlcNAc(b1-3)Gal(b1-4)GlcNAc(b1-3)Gal(b1-4)GlcNAc(b1-3)Gal(b1-4)GlcNAc(b1-2)[Gal(b1-4)GlcNAc(b1-3)Gal(b1-4)GlcNAc(b1-3)Gal(b1-4)GlcNAc(b1-3)Gal(b1-4)GlcNAc(b1-3)Gal(b1-4)GlcNAc(b1-6)]Man(a1-6)[Gal(b1-4)GlcNAc(b1-3)Gal(b1-4)GlcNAc(b1-3)Gal(b1-4)GlcNAc(b1-3)Gal(b1-4)GlcNAc(b1-3)Gal(b1-4)GlcNAc(b1-2)Man(a1-3)]Man(b1-4)GlcNAc(b1-4)[Fuc(a1-6)]GlcNAc
# Outline: as §1
# Gal3S(b1-3)GlcNAc = target: Gal3S(b1-3)GlcNAc
# Outline: as §1
# Gal6P(b1-4)GlcNAc = target: Gal6P(b1-4)GlcNAc
# Outline: as §1
# GalNAc(b1-3)GalNAc = target: GalNAc(b1-3)GalNAc
# Outline: as §1
# [22] = target: GalNAc(b1-4)GlcNAc(b1-3)GalNAc(b1-4)GlcNAc
# Outline: as §1
# GalNAc3S(b1-4)GlcNAc3S = target: GalNAc3S(b1-4)GlcNAc3S
# Outline: as §1
# [23] = target: GalNAc3S(b1-4)[Fuc(a1-3)]GlcNAc
# Outline: as §1
# [24] = target: GlcNAc(a1-6)Gal(b1-4)GlcNAc
# Outline: as §1
# [25] = target: GlcNAc(b1-4)GlcNAc(b1-4)GlcNAc
# Outline: as §1
# [26] = target: GlcNAc(b1-4)GlcNAc(b1-4)GlcNAc(b1-4)GlcNAc(b1-4)GlcNAc
# Outline: as §1
# [27] = target: GlcNAc6S(b1-3)Gal(b1-4)GlcNAc
# Outline: as §1
# MurNAc(b1-4)GlcNAc = target: MurNAc(b1-4)GlcNAc
# Outline: as §1
# [28] = target: Neu5Ac(a2-3)Gal(b1-3)GalNAc(b1-3)Gal(a1-4)Gal(b1-4)Glc
# Outline: as §1
# [29] = target: Neu5Ac(a2-3)Gal(b1-4)GlcNAc(b1-2)Man(a1-3)[Neu5Ac(a2-3)Gal(b1-4)GlcNAc(b1-2)Man(a1-6)]Man(b1-4)GlcNAc(b1-4)[Fuc(a1-6)]GlcNAc
# Outline: as §1
# [30] = target: Neu5Ac(a2-6)Gal(b1-4)GlcNAc(b1-2)Man(a1-3)[Neu5Ac(a2-3)Gal(b1-4)GlcNAc(b1-2)Man(a1-6)]Man(b1-4)GlcNAc(b1-4)GlcNAc
# Outline: as §1
# [31] = target: Neu5Ac(a2-6)Gal(b1-4)GlcNAc(b1-2)Man(a1-3)[Neu5Ac(a2-6)Gal(b1-4)GlcNAc(b1-2)Man(a1-6)]Man(b1-4)GlcNAc(b1-4)[Fuc(a1-6)]GlcNAc
# Outline: as §1
# [32] = target: Neu5Ac(a2-6)Gal(b1-4)GlcNAc(b1-3)Gal(b1-4)GlcNAc(b1-3)GalNAc
# Outline: as §1
# [33] = target: Neu5Ac(a2-6)Gal(b1-4)GlcNAc(b1-3)[Neu5Ac(a2-6)Gal(b1-4)GlcNAc(b1-6)]GalNAc
# Outline: as §1
# [34] = target: Neu5Ac(a2-6)Gal(b1-4)GlcNAc6S
# Outline: as §1
# [35] = target: Neu5Ac(a2-6)GalNAc(b1-4)GlcNAc
# Outline: as §1
# [36] = target: Neu5Ac(a2-8)Neu5Ac(a2-8)Neu5Ac(a2-3)Gal(b1-4)Glc
# Outline: as §1
# [37] = target: Neu5Ac(a2-8)Neu5Ac(a2-8)Neu5Ac(a2-3)[GalNAc(b1-4)]Gal(b1-4)Glc
# Outline: as §1
binder,measurement,setting,value
B1,glycan array binding signal (z-score),[1],-0.257
same,glycan array binding signal (z-score),[2],-0.099
same,glycan array binding signal (z-score),[3],-0.247
same,glycan array binding signal (z-score),[4],-0.259
same,glycan array binding signal (z-score),[5],-0.266
same,glycan array binding signal (z-score),[6],-0.251
same,glycan array binding signal (z-score),[7],-0.247
same,glycan array binding signal (z-score),[8],-0.255
same,glycan array binding signal (z-score),Gal(a1-3)Gal(b1-4)GlcNAc,-0.264
same,glycan array binding signal (z-score),Gal(a1-4)Gal(b1-4)GlcNAc,-0.289
same,glycan array binding signal (z-score),Gal(b1-3)Gal(b1-4)GlcNAc,-0.255
same,glycan array binding signal (z-score),Gal(b1-3)GalNAc,-0.256
same,glycan array binding signal (z-score),[9],-0.201
same,glycan array binding signal (z-score),[10],3.81
same,glycan array binding signal (z-score),[11],3.46
same,glycan array binding signal (z-score),[12],3.65
same,glycan array binding signal (z-score),[13],-0.267
same,glycan array binding signal (z-score),Gal(b1-4)Glc,-0.244
same,glycan array binding signal (z-score),[14],12.2
same,glycan array binding signal (z-score),[15],-0.001
same,glycan array binding signal (z-score),[16],3.95
same,glycan array binding signal (z-score),[17],3.9
same,glycan array binding signal (z-score),[18],3.84
same,glycan array binding signal (z-score),[19],4.36
same,glycan array binding signal (z-score),[20],3.94
same,glycan array binding signal (z-score),[21],4.48
same,glycan array binding signal (z-score),Gal3S(b1-3)GlcNAc,-0.276
same,glycan array binding signal (z-score),Gal6P(b1-4)GlcNAc,-0.218
same,glycan array binding signal (z-score),GalNAc(b1-3)GalNAc,-0.254
same,glycan array binding signal (z-score),[22],3.89
same,glycan array binding signal (z-score),GalNAc3S(b1-4)GlcNAc3S,-0.255
same,glycan array binding signal (z-score),[23],-0.254
same,glycan array binding signal (z-score),[24],6.07
same,glycan array binding signal (z-score),[25],-0.248
same,glycan array binding signal (z-score),[26],-0.246
same,glycan array binding signal (z-score),[27],0.055
same,glycan array binding signal (z-score),MurNAc(b1-4)GlcNAc,-0.259
same,glycan array binding signal (z-score),[28],-0.241
same,glycan array binding signal (z-score),[29],-0.215
same,glycan array binding signal (z-score),[30],-0.261
same,glycan array binding signal (z-score),[31],-0.223
same,glycan array binding signal (z-score),[32],-0.261
same,glycan array binding signal (z-score),[33],-0.255
same,glycan array binding signal (z-score),[34],-0.289
same,glycan array binding signal (z-score),[35],-0.301
same,glycan array binding signal (z-score),[36],-0.272
same,glycan array binding signal (z-score),[37],-0.234
